Screening results deposited in PubChem by National Center for Advancing Translational Sciences (NCATS).
DT40 TDP1 no CPT: qHTS for Inhibitors of human tyrosyl-DNA phosphodiesterase 1 (TDP1): qHTS in cells in absence of CPT | 420,000 compounds, 15% hits | Potency, µM (series often up to 46.2 µM), hits mostly inhibitors | DT40 Tdp1-/- hTDP1 cells, no CPT, ATP luminescence, 48 h; further: nearly all actives have a fitted effect of over 55% in size
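Stably hTDP1-transfected Tdp1-null chicken DT40 cells were treated with library compounds minus camptothecin and grown for at least 48 hr at 37 °C, after which cellular ATP was quantified by luminescence.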
IL-1B inflam inh: inhibitors of inflammasome signaling (IL-1 beta secretion). activity change, % at 57.5 µM. THP-1 LPS/ATP IL-1B secretion, AlphaLISA, 16 h; stronger effect = lower value. AID 743279. 360,000 compounds, 4.7% hits; in the data active means activity change below about -50%; inconclusive means mostly about -30% to -49%
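Secreted IL-1B measured by AlphaLISA bead assay after 16 h compound exposure of THP-1 cells; compounds (final up to 57.5 uM) added 1 h before LPS (250 ng/mL) and ATP (1.25 mM) stimulation; lower signal means less secretion.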
ClpP mod: qHTS Assay for Activators of ClpP. ATP-dependent Clp protease proteolytic subunit (Bacillus subtilis (strain 168)), P80244. purified B. subtilis ClpP, FRET peptide cleavage, 20 min. Potency, µM (titrated, usually from 57.5 µM). 340,000 compounds, 1.9% hits. AID 651965, 2013; active means well fitted falling curve with a large enough effect; inconclusive means small, poorly fitted or top-dose-only effect; inactive means no such curve, though single readings can be large or run the other way; further: the source files actives as falling curves though it sought activators and does not explain the sign; nearly all actives have a fitted effect of over 65% in size
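ClpP 10 microg/mL final, pH 8 Tris/KCl buffer with BSA, glycerol, Tween-20; compound pinned in; FRET-FV substrate; RT 20 min; Ex320/Em430; ΔFRET vs ADEP 5.8 microM, DMSO, no enzyme.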
DRD3 agonist: agonists of human D3 dopamine receptor; P35462; D3R DiscoveRx beta-arrestin cells, luminescence, 90 min; max activation, %; 410,000 compounds, 0.58% hits; in the data active means max activation above about 30%
Target sequence (P35462 whole entry, looked up): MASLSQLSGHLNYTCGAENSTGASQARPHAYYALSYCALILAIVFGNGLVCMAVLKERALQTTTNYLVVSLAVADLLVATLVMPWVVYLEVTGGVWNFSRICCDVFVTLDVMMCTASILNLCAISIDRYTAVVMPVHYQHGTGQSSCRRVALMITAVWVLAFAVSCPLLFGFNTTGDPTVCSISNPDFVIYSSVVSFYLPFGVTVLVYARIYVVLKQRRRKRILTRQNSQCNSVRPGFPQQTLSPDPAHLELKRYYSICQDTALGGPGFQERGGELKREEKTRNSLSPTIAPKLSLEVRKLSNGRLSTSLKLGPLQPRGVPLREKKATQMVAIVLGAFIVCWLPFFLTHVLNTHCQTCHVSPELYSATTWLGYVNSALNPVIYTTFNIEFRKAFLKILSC
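Agonist-mode cell screen: cells plated at 1500/well and incubated overnight at 37 °C, then exposed to library compounds for 90 min at 37 °C. Detection reagent was added for 30–60 min at room temperature, and luminescence was read.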
DT40 TDP1 CPT: growth inhibition of DT40 Tdp1-/-;hTDP1 cells with camptothecin (screen for TDP1 inhibitors); chicken DT40 Tdp1-/-;hTDP1 cells + 20 nM CPT, ATP luminescence, 48 h; Potency, µM (doses to about 46.2 µM), usual class: inhibitors; 420,000 compounds, 12% hits; AID 686979; further: nearly all actives have a fitted effect of over 55% in size
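Chicken DT40 Tdp1-/- cells stably complemented with human TDP1 were seeded at 400 cells/well in medium containing 20 nM camptothecin, exposed to pin-transferred compounds, and grown at 37 °C for at least 48 hr. Viability was read as ATP luminescence.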
DRD3 antagonist: blocks the human D3 dopamine receptor; P35462; D3R cells, DiscoveRx beta-arrestin luminescence, antagonist mode; stronger effect = lower value; max response, negative = inhibition, %; 360,000 compounds, 2.5% hits; AID 652054; in the data active means max response below about -50%; inconclusive means no clear call, values can overlap the other calls
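Cells expressing the human receptor were seeded at 1500 cells/well, incubated overnight at 37 degrees C in 5% CO2, then exposed to library compounds with dopamine controls for 90 minutes at 37 degrees C before luminescent detection.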
Numbers stand for hits; n = inactive; u = inconclusive; x = no result given; ! = not confirmed by another sample. Rows were chosen to be rich in hits. Some 21% of all compounds tested hit in one or more screens of this group. Unless noted, the call rests on the fitted dose curve; in most records, active means well fitted inhibition curve with a large enough effect; inconclusive means small, poorly fitted or top-dose-only effect; inactive means flat fitted curve, though single readings scatter.

SMILES | DT40 TDP1 no CPT | IL-1B inflam inh | ClpP mod | DRD3 agonist | DT40 TDP1 CPT | DRD3 antagonist
COc1ccc(OCCSc2nc(-c3ccccc3)cc(=O)[nH]2)cc1 | n | n | x | n | n | n
COc1ccc(C2C(=O)N(C3CCCCC3)CC(=O)N2CCC2=CCCCC2)cc1 (stereo not given) | 16.4µM | x | n | n | u | x
Cc1ccc(Cn2ccnc2SCC(=O)Nc2ccc3c(c2)OCCO3)cc1 | n | x | n | n | n | x
O=C(CS(=O)(=O)c1ccccc1)Nc1ncc([N+](=O)[O-])s1 | n | n | x | n | n | n
CCOC(=O)c1c(C)oc2nc(C)nc(N3CCN(c4cccc(C)c4C)CC3)c12 | 18µM | x | n | n | 21µM | x
OCC[C@H]1C[C@H](O)[C@@H](O)[C@]2(OCCc3ccccc32)O1 | n | n | n | n | n | n
CCn1c(=N)n(CC(=O)c2ccc(OC)cc2)c2ccccc21 | u | u | n | n | u | n
COc1ccc(CC(=O)Nc2cc(S(=O)(=O)N3CCCCC3)ccc2C)cc1OC | 18µM | n | x | n | u | n
O=C1N[C@@H](c2ccccc2)COC(=O)[C@@H](Cc2ccc(F)cc2)C/C=C\C[C@@H]1CC(=O)N(CCO)Cc1ccccc1 | 13µM | n | n | n | 15µM | n
CCN(CC)S(=O)(=O)c1ccc(N2CCOCC2)c(NC(=O)C(C)(C)C)c1 | n | n | n | n | u | n
COc1ccccc1-n1c(SCC(=O)Nc2ccccc2F)nc2[nH]ncc2c1=O | n | n | n | n | 12.6µM | n
CN(C)CCCN1c2ccccc2Sc2ccccc21 | 18µM! | u | n | n | 16µM | -105
CC(C)Cn1cc(NC(=O)Nc2cccc(C(F)(F)F)c2)c2ccccc2c1=O | u | x | n | n | 21µM | x
O=C(Nc1cc([N+](=O)[O-])ccc1C(=O)NCCN1CCOCC1)c1ccccc1 | n | n | n | n | n | n
COc1ccc2cc(CCNC(=O)c3cc4ccccc4o3)c(=O)[nH]c2c1 | u | n | n | n | 21µM | n
Cc1ccc(NC(=O)c2c(C)oc3ncnc(N4CCCCC4)c23)c(C)c1 | u | x | n | n | 18µM | x
CC1CCN(CCOCCOc2ccc(Br)cc2Cl)CC1 | 21µM | u | n | n | 18µM | -75
COCCn1c(C)cc(C(=O)COC(=O)/C=C/c2c(C)nn(C3CCS(=O)(=O)C3)c2Cl)c1C (stereo not given) | u | n | n | n | u | n
CCC(CC)NC(=O)COn1nnc2ccc(S(=O)(=O)N3CCOCC3)cc21 | n | n | n | n | n | n
Cc1ccc(S(=O)(=O)N2CCCCC2c2cccnc2)c(C)c1C (stereo not given) | 23µM | n | n | n | u | n
CCOC(=O)c1cnc2c(C(=O)OC)cccc2c1NCCN1CCOCC1 | n | n | n | n | n | n
CCOC(=O)c1c(C)oc2c1c(C(c1ccncc1)N1CCOCC1)c(O)c1ccccc12 (stereo not given) | u | n | n | n | 20.6µM | n
CCc1ccc(NC(=O)N(Cc2cn(CC)c3ccccc23)C2CCCCC2)cc1 | 12µM | x | n | n | 7.3µM | x
Cc1ccc(S(=O)(=O)N2CCCCC2)cc1NC(=O)C1CCN(C(=O)OC(C)(C)C)CC1 | 16µM | n | n | n | u | n
CC(C)(C)C(=O)N1CCC[C@H]1C(O)(c1ccccc1)c1ccccc1 | u | n | n | n | u | u
SMILES | DT40 TDP1 no CPT | IL-1B inflam inh | ClpP mod | DRD3 agonist | DT40 TDP1 CPT | DRD3 antagonist
Cc1ccc(OCCCCCCN2CCNCC2)cc1 | 21µM | -90 | n | n | 18µM | n
CC(C)(C)OC(=O)C[C@@H]1C/C=C\C[C@@H](CC(=O)N[C@@H](CO)Cc2ccccc2)C(=O)NC[C@@H](c2ccccc2)OC1=O | u | n | n | n | 23µM | n
O=C(Nc1ncc(Cc2cccc(Cl)c2)s1)c1ccc([N+](=O)[O-])cc1 | 8.2µM | n | n | n | u | n
O=C(N1CCOCC1)N1CCC(c2nc(-c3ccc(S(=O)(=O)N4CCOCC4)cc3)no2)CC1 | u | n | n | n | u | n
C/C(=N\NC(=S)NC(C)C)c1cccc([N+](=O)[O-])c1 | 0.92µM | n | n | n | 0.92µM | n
COc1ccc(N=Nc2ccc(O)c3ncccc23)cc1 | 1.5µM | n | n | n | 2.1µM | -76
